Drawing on PubChem BioAssay (NCATS), this text covers Potency for 40 compounds.

Molecules are shown by their SMILES. Results filed as inconclusive are left out. A call without a number means that no potency is given here. The source made the active and inactive calls. Calls follow the shape of the dose curve; as a rule, active = well fitted cell-killing curve with a large enough effect; inconclusive = small, poorly fitted or top-dose-only effect, or effect the other way; inactive = no such curve, though single readings can be large or run the other way.
Potency is read from the fitted curve at half-maximal effect.

The nature of the experiment: Quantitative High-Throughput drug screen in 47 multiple myeloma cell lines against the NCATS MIPE library collection: EJM_DSMZ cell viability assay (AID 1918926; also: nearly all actives have a fitted effect of over 30% in size). Particulars: EJM myeloma cell viability, CellTiter-Glo ATP, 48 h; series mostly up to 45.8 µM. An excerpt:
PI: Beverly A. Mock Ph.D.
Laboratory of Cancer Biology and Genetics,
Center for Cancer Research, National Cancer Institute,
National Institute of Health, Bethesda, Maryland
Drug resistance and disease progression are common in multiple myeloma (MM) patients, underscoring the need for new therapeutic combinations. […] We hypothesized that effective combinations would reduce MYC expression and enhance p16 activity. […] These preclinical data identify potentially useful drug combinations for evaluation in drug-resistant MM and reveal potential mechanisms of combined drug sensitivity.
Described herein is the primary MIPE qHTS used to cherrypick compounds. Validated compounds were then further tested for potential synergistic activiy.
[1] Peat TJ, Gaikwad SM, Dubois W, Gyabaah-Kessie N, Zhang S, Gorjifard S, Phyo Z, Andres M, Hughitt VK, Simpson RM, Miller MA, Girvin AT, Taylor A, Williams D, D'Antonio N, Zhang Y, Rajagopalan A, Flietner E, Wilson K, Zhang X, Shinn P, Klumpp-Thomas C, McKnight C, Itkin Z, Chen L, Kazandijian D, Zhang J, Michalowski AM, Simmons JK, Keats J, Thomas CJ, Mock BA. Drug combinations identified by high-throughput screening promote cell cycle transition and upregulate Smad pathways in myeloma. Cancer Lett. 2023 Aug 1;568:216284. doi: 10.1016/j.canlet.2023.216284. Epub 2023 Jun 24. PMID: 37356470; PMCID: PMC10408729.
SEQUENCE No. (e.g., 1, 2, 3, etc.); […] (e.g., Cells, Incubation, Reagent, etc.); VALUE and DESCRIPTION.
1; Cells; 5 uL; white, solid bottom 1536-well Greiner assay plate.
2; Compounds; 23 nL; Kalypsis pin tool (Wako USA) equipped with a 1536-well pin head to transfer to the assay plates.
3; Incubation; 48 hours; 37C incubation.
4; Reagent;5uL; CellTiter Glo (Promega).
5; Detector; 425V; Luminescence; Viewlux PerkinElmer.
NOTES (numbers refer to Sequence numbers above)
1. The cell-based screening methods employed in this study were like those previously published. Briefly, the corresponding myeloma cell lines were screened in 1,536-well plates with 500 cells, 5-uL per well for inhibition of cell viability (assessed by measuring ATP levels with CellTiterGlo).
2. NCATS MIPE 4.0 library of approved and investigational drugs were added using the Kalypsis pin tool. Wells treated with DMSO only for 100% viability and media only wells for 0% viability were used as controls.
3. The assay plates were covered and incubated for 48 hours in a 37C, 5% CO2 incubator with controlled humidity.
4. After 48 hours, CellTilter-GloTM luminescent substrate mix (Promega) reagent was added to the assay plate and plates we incubated for 5 min at room temperature.
5. Signal was measured as median relative luminescence units on a ViewLux (PerkinElmer) multiplate reader.
[1] Heske CM, Davis MI, Baumgart JT, Wilson K, Gormally MV, Chen L, Zhang X, Ceribelli M, Duveau DY, Guha R, Ferrer M, Arnaldez FI, Ji J, Tran HL, Zhang Y, Mendoza A, Helman LJ, Thomas CJ. Matrix Screen Identifies Synergistic Combination of PARP Inhibitors and Nicotinamide Phosphoribosyltransferase (NAMPT) Inhibitors in Ewing Sarcoma. Clin Cancer Res. 2017 Dec 1;23(23):7301-7311. doi: 10.1158/1078-0432.CCR-17-1121. Epub 2017 Sep 12. PMID: 28899971; PMCID: PMC6636827.
On the technique in general: In ATP-based viability assays light output follows the ATP content of the culture.
As for `Cc1ccc(C2=Nc3ccc(Cl)cc3OC2)cc1`, the Potency entry is “inactive”.
The entry for `CCOC(=O)[C@H](CCc1ccccc1)N[C@@H](C)C(=O)N1CCCC1C(=O)O` (stereo not given in full) is “inactive”.
With `COC(=O)Nc1ccc(-c2nc(N3CCOCC3)c3cnn(C4CCN(C(=O)OC)CC4)c3n2)cc1`, the Potency was 6.62 µM (active).
Regarding `O=c1[nH]c(=O)n([C@H]2C[C@@H](O)[C@@H](CO)O2)cc1C(F)(F)F`, the Potency was 1.66 µM (active).
To `CCC(c1ccc(O)cc1)C(CC)c1ccc(O)cc1` (stereo not given) belongs 0.935 µM (active); to `NCC1CCC(C(=O)O)CC1` (stereo not given), “inactive”; to `Oc1cc(O)cc(C=Cc2ccc(O)c(O)c2)c1`, 20.9 µM (active).
`CC(C)n1c(C=C[C@H](O)C[C@H](O)CC(=O)O)c(-c2ccc(F)cc2)c2ccccc21`: the Potency entry is “inactive”.
To `C#C[C@]1(O)CC[C@H]2[C@H]3CCc4cc(OC)ccc4[C@H]3CC[C@@]21C` belongs 13.2 µM (active); to `C[C@@H]1[C@H](O)[C@@H](C)C=CC=CC=CC=CC=CC=CC=C[C@H](O[C@@H]2O[C@H](C)[C@H](O)[C@H](N)[C@@H]2O)C[C@@H]2O[C@](O)(C[C@@H](O)C[C@@H](O)[C@H](O)CC[C@@H](O)C[C@@H](O)CC(=O)O[C@H]1C)C[C@H](O)[C@@H]2C(=O)O`, “inactive”; to `COc1cc2c(cc1OC)[C@@H]1Cc3ccc(OC)c(OC)c3CN1CC2`, 10.5 µM (active).
In the case of `CC(C)(F)C[C@H](N[C@@H](c1ccc(-c2ccc(S(C)(=O)=O)cc2)cc1)C(F)(F)F)C(=O)NC1(C#N)CC1`, the Potency result was “inactive”.
The figure for `CC[C@H](C)n1cc(C)c2c(C(=O)NCc3c(C)cc(C)[nH]c3=O)cc(-c3ccc(N4CCNCC4)nc3)cc21` is 20.9 µM (active).
`C[C@]12CCC3=C4CCC(=O)C=C4CC[C@@H]3[C@H]1CC[C@@]2(O)CC#N`: the Potency entry is “inactive”.
For the compound `COc1nccc(-c2c(-c3ccc(F)cc3)ncn2C2CCNCC2)n1`, the Potency entry is “inactive”.
In the case of `O=C(O)C1=CC(O)C(O)[C@H](O)C1` (stereo not given in full), the Potency entry is “inactive”.
To `CC(C)c1onc(-c2c(Cl)cccc2Cl)c1COc1ccc(C=Cc2cccc(C(=O)O)c2)c(Cl)c1` belongs “inactive”; to `COc1c(C)c2c(c(O)c1CC=C(C)CCC(=O)OCCN1CCOCC1)C(=O)OC2`, “inactive”; to `CN(C)CCOc1ccc(-c2nc(-c3ccc4c(c3)CCC4=NO)c(-c3ccncc3)[nH]2)cc1`, 23.5 µM (active).
To `Oc1ccc(C=Cc2cc(O)cc(O)c2)cc1` belongs “inactive”.
With `CN1CCN(c2cccc(Nc3nc4c(-c5ccc(S(C)(=O)=O)cc5)cccn4n3)c2)CC1`, the Potency is 4.18 µM (active).
The figure for `CN(C)CCN(C)C(=O)c1ccc(NC(=O)Nc2ccc(-c3nc(N4CCOCC4)c4ccn(CC(F)(F)F)c4n3)cc2)cc1` is 0.209 µM (active); for `CC1=C(C(=O)Nc2cc3cn[nH]c3cc2F)C(c2ccc(C(F)(F)F)cc2)CC(=O)N1` (stereo not given) it is “inactive”; for `NS(=O)(=O)c1cc(Cl)c(Cl)c(S(N)(=O)=O)c1` it is “inactive”.
The entry for `CNc1nc(Nc2ccc(C(=O)N3CCOCC3)cc2OC)ncc1Cl` is “inactive”.
To `CN[C@@H](C)[C@H]1[C@H](O)C[C@@]2(C)[C@@H]3CC[C@H]4C(C)(C)[C@@H](NC)CC[C@@]45C[C@@]35CC[C@]12C` belongs “inactive”; to `Cc1ccccc1C(=O)c1ccc(Nc2ccc(Br)cc2N)cc1Cl`, 14.8 µM (active).
`Cc1cnc(Nc2cccc(CN3CCOCC3)c2)nc1Nc1cccc(S(=O)(=O)NC(C)(C)C)c1`: the Potency was 10.5 µM (active).
For `Cc1nc(C(=O)NCC(=O)O)c(O)c2ccc(Oc3ccccc3)cc12`, the Potency result is “inactive”.
The entry for `CCOC(=O)[C@H]1O[C@H]1C(=O)N[C@@H](CC(C)C)C(=O)NCCC(C)C` is “inactive”; for `Cc1cc2nc3c(=O)[nH]c(=O)nc-3n(CC(O)C(O)C(O)CO)c2cc1C` (stereo not given) it is 1.18 µM (active).
To `CCCCC[C@H](O)C=C[C@H]1[C@H](O)CC(=O)[C@H]1CCCCCCC(=O)O` belongs “inactive”; to `CC1C(=O)OC2C(O)C34C5CC(C(C)(C)C)C36C(OC(=O)C6O)OC4(C(=O)O5)C12O` (stereo not given), “inactive”; to `CC(C)=CCCC(C)=CCCC(C)=CCCC(C)=CCCC(C)=CCCC(C)=CCCC(C)=CCCC(C)=CCCC(C)=CCO`, “inactive”.
`Cc1cc(CS(=O)(=O)c2ccccc2)cc(OCc2ccc(CN3CCC[C@H]3CO)cc2)c1`: the Potency result is “inactive”.
`COc1ccc(C=CC(=O)Nc2ccccc2C(=O)O)cc1OC`: the Potency entry is “inactive”.
Turning to `Cc1c(-c2cccc3c(CCCOc4cccc5ccccc45)c(C(=O)O)n(Cc4cccnc4)c23)c(COc2ccc(N3CCN([S+](=O)([O-])N(C)C)CC3)cc2)nn1C`, the Potency was 14.8 µM (active).
To `CN(C)CCOc1ccc(C(=C(CCCl)c2ccccc2)c2ccccc2)cc1` belongs 18.7 µM (active); to `O=C1NC(=O)C(c2cnc3ccccn23)=C1c1cn2c3c(cccc13)CN(C(=O)N1CCOCC1)CC2`, 0.187 µM (active).
Turning to `CCN1C[C@H](C)n2c(c(O)c3c(=O)n(Cc4ccc(F)c(Cl)c4)nc(C(=O)NC)c32)C1=O`, the Potency entry was “inactive”.
